Yeast superoxide: caloric restriction mimetics inhibiting age-related superoxide in yeast; superoxide response (% of plate mean), % at 10 µM; AID 2690; S. cerevisiae aged cells, superoxide DHE fluorescence; hits give low values; 0.18% of 330,000 active;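 active means superoxide response under a set limit, about three screen SD below normal, cut at about 65% in these data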;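 further: yeast aged for seven days with compound at 30 °C before DHE staining; 100% = average MFI of all compound-treated wells on the plate with controls excluded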
NR3A LBD binder: modulators (binders) of human NR3A ligand-binding domain | 2.5% of 340,000 active | NR3A LBD differential scanning fluorimetry, Tm shift; 0% = protein alone, 100% = glycine-bound protein | AID 1259313 | Tm shift relative to glycine control, % at 25 µM;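 active means melting temperature shift of at least 10% of the positive control shift, at one fixed dose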
NALP1 inh: blocks the NALP1 inflammasome reconstituted in yeast. 0.61% of 280,000 active. AID 2071. inhibition, % at 10 µM. S. cerevisiae NALP1/ASC/caspase-1 growth, X-gal OD620, 72 h; in the data active means inhibition mostly above about 24%, no sharp cut-off; inactive means mostly below about 32%
UBC13 polyUb: blocks human UBC13 polyubiquitin chain formation; TR-FRET; inhibition, % at 20 µM; 0.47% of 330,000 active; in the data active means inhibition above about 45%, passing the limit was not always enough
Target sequence (P61088 whole entry, looked up): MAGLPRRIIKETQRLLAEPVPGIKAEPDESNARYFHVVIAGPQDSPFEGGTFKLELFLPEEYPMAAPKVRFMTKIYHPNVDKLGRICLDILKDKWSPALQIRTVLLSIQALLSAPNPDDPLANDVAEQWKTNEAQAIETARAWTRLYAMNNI
dFosB act: mouse delta FosB homodimer activation; activation, % at 25 µM; purified delta FosB, TAMRA-CDK5 oligo fluorescence polarization; percent of positive-control signal above neutral wells; P13346; 0.99% of 340,000 active; AID 493131;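 active means mean activation above about 17%, with every replicate also reaching it, limit read from the data, passing the limit was not always enough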
Target sequence (P13346 whole entry, looked up): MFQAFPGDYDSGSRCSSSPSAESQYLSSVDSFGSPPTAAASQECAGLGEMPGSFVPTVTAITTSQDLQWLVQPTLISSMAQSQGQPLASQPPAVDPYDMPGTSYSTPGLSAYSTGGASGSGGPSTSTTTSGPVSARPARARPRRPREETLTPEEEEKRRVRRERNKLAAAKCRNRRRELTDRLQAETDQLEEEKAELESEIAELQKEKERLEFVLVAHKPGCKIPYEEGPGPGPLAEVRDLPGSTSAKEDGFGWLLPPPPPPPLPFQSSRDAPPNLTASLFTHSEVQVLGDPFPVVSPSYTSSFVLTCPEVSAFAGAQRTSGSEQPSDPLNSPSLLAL
The depositor's hits bear a star; ? = inconclusive; . = not tested or not shown. A selection: hits, their analogues and other compounds. The true share with any hit is near 4.3%.

SMILES	Yeast superoxide	NR3A LBD binder	NALP1 inh	UBC13 polyUb	dFosB act
COc1ccc(OC)c(S(=O)(=O)N(C)CC(=O)N2CCCCC2)c1	100	-2	-1	3	4
CCOc1ccccc1NC(=S)N1CCN(c2ccc(O)cc2)CC1	102	7	-14	-5	3
O=C(Nn1c(O)c(C=C2N=c3ccccc3=N2)sc1=S)c1cccc(Cl)c1	138	29*	-2	-48	8
CCC(CC)c1nn2c(N)c(/C=C3\C=Nc4ccccc43)c(=O)nc2s1	127	11*	-9	-12	5
CC(CCc1ccccc1)NC(=O)CCNS(=O)(=O)c1ccccc1C(F)(F)F (stereo unspecified)	83	4	.	12	-4
CC(C)Cn1cnc2sc3c(c2c1=N)CCCC3	103	5	40*	0	0
Cc1cccc(-[n+]2c(C)cc(C)c3c(=O)[nH]c(=O)[nH]c32)c1	98	12*	27	8	-11
CCOc1ccc(OCCCC(=O)N2CCN(S(=O)(=O)c3ccccc3C#N)CC2)cc1	117	0	.	-6	-5
O=C(CN1CCN(CC(=O)Nc2ccc(Cl)cc2)CC1)Nc1ccc(F)cc1	101	0	0	6	-2
O=C(CN1C(=O)NC2(CCCC2)C1=O)NNC(=O)c1ccccc1F	84	1	.	3	3
CN(CC(=O)Nc1ccccc1Br)C(=O)CCSc1ccc(F)cc1	97	1	.	6	-9
O=C(NC1CC1)c1ccc(NS(=O)(=O)c2ccc(F)cc2)cc1	103	27*	.	3	-1
OC(CN1CCC(Cc2ccccc2)CC1)c1ccccc1 (stereo unspecified)	98	1	6	7	-9
CCc1cc(=O)oc2cc(OCc3ccc(C(=O)O)o3)ccc12	104	-10	17	-9	-7
CCOc1ccc(-n2c(=S)sc3c(=O)n(-c4ccccc4)c(SCC(=O)O)nc32)cc1	96	-1	21	4	-1
Cc1ccccc1OCC(=O)Nc1ccc2c(c1)Cc1ccccc1-2	100	-9	8	18	-4
O=C(CCNS(=O)(=O)c1ccc(Cl)cc1)N1CCN(c2ncccn2)CC1	.	3	.	2	-4
O=C(Nc1ccc(Oc2ccccc2)nc1)C1CCCCN1Cc1ccc(OCCO)cc1 (stereo unspecified)	100	0	5	3	-7
Cc1ccc(C(=O)N2[C@@H]3CN(C)C(=O)[C@@]2(C)[C@H]2C(=O)N(C)C(=O)[C@@H]32)cc1	.	3	.	.	2
CN(c1ccc([N+](=O)[O-])cc1C(N)=O)C1CCCCC1	107	-4	-13	-22	3
CCCCN1C(=O)c2cccc3cc(O)cc(c23)C1=O	106	-1	.	17	-7
Cc1ccc(/C=N/NC(=O)CCCOc2ccc(Cl)cc2Cl)cc1	101	12*	30	13	-7
CS(=O)(=O)c1ccc(C(=O)Nc2cccc(-c3nc4ccccc4[nH]3)c2)cc1	86	13*	-4	5	-28
COc1ccc(-c2noc(N3CCCC(C(=O)Nc4ccccc4F)C3)n2)cc1 (stereo unspecified)	96	13*	27	4	5
Cc1[nH]c2ccccc2c1C(=O)COC(=O)c1cccc(S(=O)(=O)N2CCCCC2)c1	97	21*	42	-7	4
SMILES	Yeast superoxide	NR3A LBD binder	NALP1 inh	UBC13 polyUb	dFosB act
Cc1ccc(C2C(C#N)=C(N)N(c3cccnc3)C3=C2C(=O)CCC3)c(C)c1 (stereo unspecified)	106	-1	-5	-2	-8
COc1ccc(/C=N/NC(=S)Nc2ccccc2)cc1COc1ccc(Br)cc1	112	11*	.	-15	-16
O=S(=O)(O)c1cc(O)c(N=Nc2ccc(O)cc2O)c2ccccc12	.	13*	.	.	-22
COc1ccc(C(=O)C2CCCN(Cc3c(C)[nH]c4ccccc34)C2)c(OC)c1 (stereo unspecified)	99	.	33*	12	.
O=C(CNc1cc(S(=O)(=O)N2CCOCC2)ccc1N1CCCC1)NCc1ccco1	95	1	12	3	-2
COC(=O)c1cc(NC(=O)CC2SC(=Nc3ccccc3)N(CCc3c[nH]c4ccccc34)C2=O)cc(C(=O)OC)c1 (stereo unspecified)	104	23*	-11	-10	0
COc1cc(Nc2nc3c(N)cc(C(F)(F)F)cc3nc2-c2ccccc2)cc(OC)c1OC	.	0	.	.	-3
COc1ccc(C)cc1NC(=O)C(Sc1nnc(Nc2cc(C)ccc2OC)s1)c1ccccc1 (stereo unspecified)	93	1	29	-8	-1
Cc1ccc(S(=O)(=O)N/N=C/c2c[nH]c3ccccc23)cc1	94	31*	26*	-7	-5
C/C(=N/NS(=O)(=O)c1ccc(Cl)cc1)c1cccc(NC(=O)c2ccncc2)c1	107	-2	21	-3	-11
O=C(NCc1ccccc1)c1cc(-c2ccncc2)nc2ccc(S(=O)(=O)N3CCOCC3)cc12	108	4	22	-8	-7
Cn1c(CNc2ccc(Cl)cc2)nc2ccccc21	98	12*	16	-11	-1
Cn1c(=O)n(C)c2cc(NC(=O)COc3ccc(F)cc3)ccc21	88	2	-27	-4	-3
Cc1ccc(N(CC(=O)Nc2ccc(F)c(Cl)c2)S(=O)(=O)c2c(C)noc2C)cc1	107	11*	-6	7	2
Cc1ccc(/C=C2\SC(=S)N(CCCC(=O)Nc3nccs3)C2=O)cc1	101	10*	23	-7	6
COc1ccc(Cl)cc1S(=O)(=O)NC(C)C(=O)NCc1cccnc1 (stereo unspecified)	95	1	14	-1	8
COc1ccc(OC)c(-c2cn(S(=O)(=O)c3ccccc3)nc2N)c1	98	17*	-3	-7	-6
c1ccc(Nc2nc3ccccc3o2)cc1	102	1	18	-3	6
Cc1ccc(-c2csc3nc(SCC(N)=O)n(Cc4ccccc4)c(=O)c23)cc1	98	-6	21	4	?
O=C(CC1CCCC1)Nc1cccc(Br)c1	97	-9	13	7	-9
COC(=O)c1ccc2nc(Nc3nc4c(F)cc(F)cc4s3)sc2c1	89	22*	20	16	-7
CCOC(=O)c1c(C)n(-c2ccccc2)c2ccc(OCCN(C)C)cc12	86	1	44*	8	-7
O=C(Nc1cccc(Br)c1)c1ccn[nH]1	97	27*	-13	-4	-4
Cc1onc(-c2c(F)cccc2Cl)c1C(=O)OCC(=O)c1c[nH]c2ccccc12	103	13*	.	13	14
N#C/C(=C\c1ccccn1)c1nc2ccccc2s1	102	-1	6	-17	-4
COc1ccc(Nc2nnc(SC(C(=O)Nc3ccc(OC)c(Cl)c3)c3ccccc3)s2)cc1 (stereo unspecified)	108	25*	-18	-13	-7
Cc1[nH]nc(SCC(=O)Nc2cccc(O)c2)c1[N+](=O)[O-]	95	22*	10	4	-4
O=C(Cn1c(NCCCO)nc2ccccc21)c1ccc(Cl)cc1	122	-1	-91	1	-2

Compound activity from PubChem BioAssay.
